Test results as given in ChEMBL document CHEMBL1201862, “PubChem BioAssay data set” (2004).
In all, about 400,000 compounds went through this assay and about 2,100 (0.53%) were called active. Roughly 14% stayed inconclusive and do not appear here. How the calls were made is not given here. The entries come from a sample that favours actives as a whole.

Each compound was assayed against Ataxin-2 (Homo sapiens) (UniProt Q99700) (assay: qHTS for Inhibitors of ATXN expression.).
Type: functional

Ataxin-2 (Homo sapiens), sequence (Q99700 whole entry): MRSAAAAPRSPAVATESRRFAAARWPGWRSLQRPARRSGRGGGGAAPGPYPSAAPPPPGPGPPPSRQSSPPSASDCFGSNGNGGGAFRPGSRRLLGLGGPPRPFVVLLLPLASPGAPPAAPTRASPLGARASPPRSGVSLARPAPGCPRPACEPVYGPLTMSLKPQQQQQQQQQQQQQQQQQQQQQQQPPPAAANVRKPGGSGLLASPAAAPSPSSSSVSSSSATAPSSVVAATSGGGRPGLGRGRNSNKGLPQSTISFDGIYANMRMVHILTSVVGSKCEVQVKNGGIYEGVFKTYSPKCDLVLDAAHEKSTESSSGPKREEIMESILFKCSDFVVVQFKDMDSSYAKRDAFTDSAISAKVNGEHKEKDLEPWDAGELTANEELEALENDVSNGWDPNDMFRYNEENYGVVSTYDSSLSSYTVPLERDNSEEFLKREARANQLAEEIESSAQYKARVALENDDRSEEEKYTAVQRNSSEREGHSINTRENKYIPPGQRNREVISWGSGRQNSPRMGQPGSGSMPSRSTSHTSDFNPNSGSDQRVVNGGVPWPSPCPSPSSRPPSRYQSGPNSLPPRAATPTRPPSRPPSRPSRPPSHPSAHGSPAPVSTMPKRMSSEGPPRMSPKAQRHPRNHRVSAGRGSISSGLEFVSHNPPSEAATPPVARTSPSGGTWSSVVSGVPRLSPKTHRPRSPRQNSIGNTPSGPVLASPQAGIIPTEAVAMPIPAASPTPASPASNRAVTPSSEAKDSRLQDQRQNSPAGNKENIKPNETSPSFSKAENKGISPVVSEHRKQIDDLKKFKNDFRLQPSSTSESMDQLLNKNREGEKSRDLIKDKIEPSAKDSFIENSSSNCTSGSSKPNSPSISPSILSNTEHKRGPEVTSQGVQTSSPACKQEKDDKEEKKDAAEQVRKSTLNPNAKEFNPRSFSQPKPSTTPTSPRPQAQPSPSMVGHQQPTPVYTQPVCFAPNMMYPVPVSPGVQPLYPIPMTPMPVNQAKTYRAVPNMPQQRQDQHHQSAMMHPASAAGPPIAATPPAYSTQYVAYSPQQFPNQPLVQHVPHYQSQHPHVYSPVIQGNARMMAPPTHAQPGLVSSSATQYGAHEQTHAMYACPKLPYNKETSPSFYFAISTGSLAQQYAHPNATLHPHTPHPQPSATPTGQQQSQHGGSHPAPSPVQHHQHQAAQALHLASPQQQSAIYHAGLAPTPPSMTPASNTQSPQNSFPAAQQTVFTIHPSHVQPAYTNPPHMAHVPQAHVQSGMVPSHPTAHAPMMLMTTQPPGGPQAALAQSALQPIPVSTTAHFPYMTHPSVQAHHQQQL

SMILES	Potency
Cc1cccc(N2CC(c3nc4ccccc4n3C)CC2=O)c1C (configuration not stated)	inactive
O=C(CSc1nnc2ccccn12)Nc1ccc(S(=O)(=O)N2CCOCC2)cc1	inactive
Cc1cccc(NC(=O)c2[nH]cnc2C(=O)NCCCCCNC(=O)OC(C)(C)C)c1	20 µM (active)
COCCCNc1c(O)nc2cccc3c2c1-c1ccccc1C3=O	inactive
Cc1cc(C(=O)Nc2ccc(S(=O)(=O)N3CCOCC3)cc2)c(C)o1	inactive
Cc1cccc(OCC2Cn3c(nc4c3c(=O)[nH]c(=O)n4C)O2)c1 (configuration not stated)	inactive
COc1cccc(-c2nc(CS(=O)(=O)CC(=O)Nc3cccc(C)c3C)c(C)o2)c1	7.08 µM (active)
O=c1oc2ccc3ccccc3c2cc1-c1nc2ccccc2o1	inactive
O=C(/C=C/c1ccco1)Nc1ccc2nc3n(c(=O)c2c1)CCCC3	inactive
CC(=O)Nc1ccc(C(=O)Nc2ccncc2)cc1	inactive
CCNc1ccc2c(Cl)cc(=O)oc2c1	inactive
COC(=O)C1Cc2ccccc2CN1C(=O)CCl (configuration not stated)	42.3 µM (active)
CN(C(=S)NC(=O)C12CC3CC(CC(C3)C1)C2)c1ccc(O)cc1	inactive
Cc1ccc2nc3c(cc(C(=O)NC4CCCCC4)c(=N)n3C3CCCCC3)c(=O)n2c1	inactive
CC1(C)CC(=O)C2=C(C1)c1c(ccc3ccccc13)NC2c1ccc(C(=O)O)cc1 (configuration not stated)	inactive
O=C1N/C(=C/c2cccn2-c2ccc(F)cc2)C(=O)N1Cc1ccccc1	inactive
COc1ccc(/C=N/n2cnc3c4cc(C)ccc4nc-3c2O)cc1CN1CCCC1	39.8 µM (active)
Clc1ccc(-c2nc3cnccn3c2NC2CCCC2)cc1	inactive
CO/N=C(\Cn1ncc(N2CCOCC2)c(Br)c1=O)c1ccc(Cl)cc1	inactive
Cc1cccc(N2CCN(C(=O)Cn3ncc4c3-c3cc(C)ccc3OC4)CC2C)c1 (configuration not stated)	39.8 µM (active)
CCOCCCn1c(=N)c(C(=O)NCC2CCCO2)cc2c(=O)n3cccc(C)c3nc21 (configuration not stated)	inactive
COC(=O)c1cc(S(=O)(=O)N2CCN(Cc3ccccc3)CC2)cn1C	inactive
N#CC12COC3(CCCCC3C1(C#N)C#N)OC2=N (configuration not stated)	inactive

SMILES	Potency
Cc1ccc(C(C)(C)C)cc1S(=O)(=O)N1CC(=O)Nc2ccccc21	inactive
CCOC(=O)c1cc2c(=O)n3ccccc3nc2n(C(C)C)/c1=N/C(=O)c1c(-c2ccccc2Cl)noc1C	inactive
CCOC(=O)c1cnn2c(O)cc(C)nc12	inactive
CCOC(=O)c1cc2c(=O)n3ccccc3nc2n(CC2CCCO2)/c1=N/C(=O)/C=C/c1ccccc1 (configuration not stated)	inactive
COCCn1c(=N)c(C(=O)NC2CCCC2)cc2c(=O)n3cc(C)ccc3nc21	inactive
Cc1cc(C)c(C#N)c(SCC(=O)Nc2nonc2N)n1	inactive
CN(C)S(=O)(=O)c1ccc(Cl)c(NC(=O)COC(=O)CNS(=O)(=O)c2c(F)cccc2F)c1	inactive
COc1cccc(CNc2nc[nH]n2)c1OCc1ccccc1F	inactive
CCCCOc1c(C(=O)Nc2ccccc2)nnn1-c1ccccc1	inactive
O=[N+]([O-])c1ccc(/C=N/Nc2ncc(-c3ccccc3)cn2)cc1	inactive
O=C(Nc1ccc2c(c1)OCCO2)c1cccnc1Oc1ccc(Cl)cc1	inactive
Cc1nc(Sc2ccc(Cl)cc2)c(C#N)c(C)c1[N+](=O)[O-]	inactive
CC(CCCC(C)(C)O)NC(=O)c1ccc(OC2CCN(C(=O)C3CC3)CC2)cc1 (configuration not stated)	inactive
CCOC(=O)C1CCN(S(=O)(=O)c2cc3c(cc2C)NC(=O)CO3)CC1	inactive
O=C(NCC1CCCCC1)C1(CC2CC(c3ccc(Cl)cc3)=NO2)CCNCC1 (configuration not stated)	39.8 µM (active)
CN(C)/C=N/c1nc2nccc(-c3ccccn3)n2n1	inactive
COCCCNC(=O)c1cc2c(=O)n3cccc(C)c3nc2n(C(C)C)c1=N	inactive
C=CCN=C(S)Nc1ccc(C)c(S(=O)(=O)N2CCCCC2)c1	inactive
CC(C)c1ccc2nc3sc(C(=O)N4CCc5ccccc5C4)c(N)c3cc2c1	inactive
COc1ccc(-c2cc(C(=O)Nc3ccc(S(=O)(=O)Nc4onc(C)c4C)cc3)c3ccccc3n2)cc1	inactive
CCCCOCCCNC(=O)C[C@@H]1C[C@@]2(C(=O)OC)CCCCC=C2N(Cc2cccc3ccccc23)C1=O	28.2 µM (active)
COc1ccccc1-n1c(N)c(C(=O)NCC2CCCO2)c2nc3ccccc3nc21 (configuration not stated)	inactive
COc1cc(OC)cc(OC(=O)c2cccc(S(=O)(=O)N3CCN(C)CC3)c2)c1	inactive

SMILES	Potency
Cc1ccc2sc(N(CCCN(C)C)C(=O)c3ccc(S(=O)(=O)N(C)Cc4ccccc4)cc3)nc2c1C	31.6 µM (active)
O=C(NCc1ccccn1)C(=O)C1C(=O)Nc2ccccc21 (configuration not stated)	inactive
Cc1nc2c(sc(=S)n2Cc2ccco2)c(=O)n1CC(=O)Nc1ccc(F)cc1	39.8 µM (active)
Cc1nnsc1C(=O)NNC(=O)Nc1ccccc1	inactive
COc1ccc(NC(=O)Cn2c(SCc3cc(C)ccc3C)nc3ccncc32)c(OC)c1OC	39.8 µM (active)
C=CC[C@@H](Cc1ccc(F)cc1)C(=O)OC[C@H]1CCCN1C(=O)[C@@H](CC=C)CC(=O)N(CCO)Cc1ccccc1	39.8 µM (active)
CN(CCOc1ccc(Cl)cc1)C(=O)c1ccccc1SCC(=O)N1CCCC1	inactive
COc1ccc(CCNc2ncnc3c2cnn3-c2cc(Cl)ccc2C)cc1	22.4 µM (active)
COc1cccc(-c2[nH]c(C(=O)NCC3CCCO3)cc3c4ccccc4nc2-3)c1 (configuration not stated)	17.8 µM (active)
Cc1cc(NC(=O)CN(C)S(=O)(=O)c2ccc3c(c2)CCCC(=O)N3)ccc1Br	31.6 µM (active)
COc1ccccc1N1CCN(S(=O)(=O)c2ccc(-n3cnnn3)cc2)CC1	inactive
COc1cccc2c1C(=O)c1c(O)c3c(c(O)c1C2=O)CC(O)(C(=O)CO)CC3OC1CC(N(C)C)C(O)C(C)O1 (configuration not stated)	1.19 µM (active)
CCOC(=O)C(=Cc1ccc(-n2ccnc2)cc1)C(=O)OCC	25.1 µM (active)
COc1ccc(-c2nc(NC(=O)c3ccc(OCC(=O)N4CCOCC4)c(OC)c3)sc2C)cc1	15.8 µM (active)
CC1=C/C(=N\OS(=O)(=O)c2ccccc2)C(C(C)C)=CC1=O	31.6 µM (active)
Cc1cc(NCCCOC(C)C)n2c(nc3ccccc32)c1C#N	inactive
COc1ccccc1-c1cc(C(F)(F)F)nc(S(=O)(=O)CCCC(=O)N2CCCCC2C)n1 (configuration not stated)	39.8 µM (active)
O=C(NCc1ccc(S(=O)(=O)Nc2ccccc2Cl)s1)c1ccccc1	inactive
Cn1c2ccccc2c2nnc(N/N=C/c3ccc(O)cc3)nc21	inactive
Nc1c(C(=O)c2ccccc2)sc2nsc(SCCN3CCOCC3)c12	inactive
CCCC(=O)Nc1nn(CCC)c2nc3ccccc3cc12	inactive
